Unmarked numbers belong to inactive results. The rule behind the calls is not given here.

For the experiment, the target named is Pantothenate synthetase (Mycobacterium tuberculosis (strain ATCC 25618 / H37Rv)) (UniProt P9WIL5). Description: Recombinant Mtb pantothenate synthetase (PanC) inhibitors, coupled enzyme, confirmatory (AID 375).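 Note: 0% = full reaction with vehicle and 100% = no enzyme background.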 As to conditions: coupled enzyme assay; at 10 µM, stronger effect = higher value.
Chain of Pantothenate synthetase (Mycobacterium tuberculosis (strain ATCC 25618 / H37Rv)) (P9WIL5 whole entry, looked up): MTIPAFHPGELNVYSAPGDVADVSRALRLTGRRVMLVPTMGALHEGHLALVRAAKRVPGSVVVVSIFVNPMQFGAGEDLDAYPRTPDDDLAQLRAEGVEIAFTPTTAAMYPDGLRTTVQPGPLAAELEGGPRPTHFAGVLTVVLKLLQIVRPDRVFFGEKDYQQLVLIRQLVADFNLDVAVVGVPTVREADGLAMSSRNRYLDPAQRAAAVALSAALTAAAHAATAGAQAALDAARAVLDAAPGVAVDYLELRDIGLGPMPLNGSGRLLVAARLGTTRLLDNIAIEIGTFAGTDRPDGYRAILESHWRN
`O=C(CN1CCN(Cc2ccccc2F)C1=O)NCc1cccnc1`: the inhibition is 0%. The same measure for `CCn1cc(C(=O)N2CCN(C(=O)c3ccco3)CC2)c2cc(OC)c(OC)cc2c1=O`: 0%. Regarding `Cc1ccc(-c2nnnn2CS(=O)(=O)c2ccccc2)cc1`, the inhibition was 0%. Next, `CCc1cccc(NC(=O)CCc2nc(-c3cccs3)no2)c1`: 0%; `CC(C)(O)C#Cc1ccc(C(=O)N2CCN(C(=O)c3ccco3)CC2)cc1`: 0%; `O=C(C1CCN(c2nnnn2-c2ccccc2)CC1)N1CCN(c2ccccc2)CC1`: 0%. Next, `Cc1nc2c3cnn(-c4ccccc4)c3ncn2n1`: 7%. Take `Cc1cc(C)nc(N2CCCC(C(=O)Nc3ccc4c(c3)OCO4)C2)n1` (stereo not given): the inhibition is 0%. Next, `O=C(NCc1ccco1)c1cc2c(s1)CSC2`: 0%; `O=C1CC(C(=O)Nc2ccc(Br)cc2)C2(CCCC2)O1` (stereo not given): 1%.

As to `CN(CCCNC(=O)c1cn(C)c2ccc(S(=O)(=O)N(C)C)cc2c1=O)c1ccccc1`, the inhibition is 4%. The same measure for `C=CCN1C(=O)/C(=C2\SC(N3CCOCC3)=NC2=O)c2cc(Br)ccc21`: 0%; for `CC(C)[C@H](NC(=O)OC(C)(C)C)c1nnc(S(=O)(=O)Cc2c(F)cccc2Cl)o1`: 0%; for `COCCN(C(=O)Cn1nnc2ccccc21)C(C(=O)NC1CCCC1)c1cc(OC)ccc1OC` (stereo not given): 6%. Next, `COc1ccc(S(=O)(=O)n2ccnc2)c2cccnc12`: 4%. The same measure for `O=C(CN1CCN(Cc2ccc(F)cc2Cl)C1=O)NCCCN1CCOCC1`: 0%; for `O=C(O)c1cc(Cl)c(Cl)cc1C(=O)N1CCCC1`: 1%; for `COc1ccc2oc(C)c(C(=O)Cn3ccnc3)c2c1`: 0%. For the compound `COC(=O)c1ccccc1NC(=O)CC(NCc1ccccc1)C(=O)O` (stereo not given), the inhibition is 0%. Next, `COc1cccc(-c2noc(CCC(=O)NC3CCCCC3)n2)c1`: 1%; `O=C(Oc1ccccc1)c1cccc(COC(=O)c2cnccn2)c1`: 5%. The same measure for `COc1ccc(-n2ncc3c(NCc4ccc5c(c4)OCO5)ncnc32)cc1`: 0%; for `O=C1CC(c2ccccc2)Cc2nc(N3CCc4ccccc43)ncc21` (stereo not given): 1%; for `CS(=O)(=O)N(Cc1ccco1)CC(O)Cn1c2ccccc2c2ccccc21` (stereo not given): 0%. Turning to `CCc1nnc(SCc2cn3c(C)cc(C)nc3n2)n1N`, the inhibition is 0%. The same measure for `CC(C)[C@H](NC(=O)NCc1ccc(Cl)cc1)C(=O)O`: 0%. The same measure for `COC(=O)Cn1c2c(c3cc(C)ccc31)CCCC2`: 1%; for `Cc1nn(-c2ccccc2)c2c1C(c1c(C)[nH]c(C#N)c1C)C(C#N)=C(N)O2` (stereo not given): 1%.

Take `COc1ccccc1NC(=O)N(C1CCCC1)C1CCN(C(C)=O)CC1`: the inhibition is 1%. Next, `CCN=C1SC(CC(=O)Nc2ccccc2OCC)C(=O)N1CC` (stereo not given): 0%; `Cc1ccc(N2C(=O)c3ccccc3C2O)nc1` (stereo not given): 1%; `Cc1ccc(C(C)C)c(OCCCN2CC(C)OC(C)C2)c1` (stereo not given): 0%. Consider `Cc1nc2sc(C(c3cccs3)N3CC(C)CC(C)C3)c(O)n2n1` (stereo not given), for which the inhibition was 0%. Next, `CC(NC(=O)c1cc2c(=O)n(C)c3ccccc3c2n1C)c1ccc2c(c1)OCCO2` (stereo not given): 3%; `CCCCn1c(CNC(=O)CCC)nc2ccccc21`: 4%; `COCCN(C(=O)c1csnn1)C(C(=O)NC(C)(C)C)c1cccc(OC)c1` (stereo not given): 1%.

`CCCN(CCC)CCNC(=O)C(NS(=O)(=O)c1ccc2c(c1)CCC(=O)N2)c1ccccc1` (stereo not given): the inhibition was 0%.

In the case of `CC1(C)CC(=O)C=C(NCc2ccncc2)C1`, the inhibition was 0%. The same measure for `CCN(CC)S(=O)(=O)c1ccc2oc(C(=O)O)c(C)c2c1`: 0%.

Regarding `CC(=O)Nc1ccc(S(=O)(=O)N2CCN(Cc3ccncc3)CC2)cc1`, the inhibition is 8%.

By inhibition is commonly meant the percentage by which the read-out fell short of the control.

Source of the values: PubChem BioAssay.
